# From publication PMC7862700, “An all-to-all approach to the identification of sequence-specific readers for epigenetic DNA modifications on cytosine”
# Tests used:
# Assay in all cases: DAPPL (digital affinity profiling via proximity ligation, sequencing); 10 mM Tris-HCl pH 7.5, 50 mM NaCl, 1 mM DTT, 4% glycerol, room temperature, 30 min; GST-TFs on glutathione beads, 16-mer random dsDNA library, 0.1% formaldehyde crosslink after washing; high values mean tight binding
# [1] = molecular target: T1, FLI1 (Homo sapiens, UniProt Q01543 1-452); conditions: protein: recombinant; tags: N-terminal GST; dsDNA, one strand shown
# T1 sequence: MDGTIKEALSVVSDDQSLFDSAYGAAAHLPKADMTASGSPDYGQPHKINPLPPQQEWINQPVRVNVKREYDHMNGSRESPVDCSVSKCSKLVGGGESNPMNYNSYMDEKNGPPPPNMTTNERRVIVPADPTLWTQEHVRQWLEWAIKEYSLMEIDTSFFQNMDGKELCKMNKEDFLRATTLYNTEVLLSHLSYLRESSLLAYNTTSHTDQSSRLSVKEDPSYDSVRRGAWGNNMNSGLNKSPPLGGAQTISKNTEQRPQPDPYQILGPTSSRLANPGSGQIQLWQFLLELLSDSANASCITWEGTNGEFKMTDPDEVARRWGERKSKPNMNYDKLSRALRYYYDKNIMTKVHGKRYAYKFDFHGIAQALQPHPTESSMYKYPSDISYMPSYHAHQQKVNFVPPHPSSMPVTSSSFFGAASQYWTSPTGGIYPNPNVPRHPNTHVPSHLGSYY
# Method in brief: (§1)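 Pools of DNA-barcoded human transcription factors, expressed in yeast as GST fusions on glutathione beads and combined with a tag-only sample, were incubated with 200 nmole of a 16-mer random double-stranded DNA library. Incubation took 30 min at room temperature in Tris/NaCl/DTT/glycerol buffer and was followed by washing, 0.1% formaldehyde crosslinking, proximity ligation (BsaI/T4 ligase, 1 h, 37 °C), PCR amplification and sequencing on an Illumina NextSeq500. Binding signal is the ratio of a hexamer's read frequency for a factor to its frequency for the tag-only sample.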
# [2] = molecular target: T2, ELK1 (Homo sapiens, UniProt P19419 1-428); conditions: protein: recombinant; tags: N-terminal GST; dsDNA, one strand shown
# T2 sequence: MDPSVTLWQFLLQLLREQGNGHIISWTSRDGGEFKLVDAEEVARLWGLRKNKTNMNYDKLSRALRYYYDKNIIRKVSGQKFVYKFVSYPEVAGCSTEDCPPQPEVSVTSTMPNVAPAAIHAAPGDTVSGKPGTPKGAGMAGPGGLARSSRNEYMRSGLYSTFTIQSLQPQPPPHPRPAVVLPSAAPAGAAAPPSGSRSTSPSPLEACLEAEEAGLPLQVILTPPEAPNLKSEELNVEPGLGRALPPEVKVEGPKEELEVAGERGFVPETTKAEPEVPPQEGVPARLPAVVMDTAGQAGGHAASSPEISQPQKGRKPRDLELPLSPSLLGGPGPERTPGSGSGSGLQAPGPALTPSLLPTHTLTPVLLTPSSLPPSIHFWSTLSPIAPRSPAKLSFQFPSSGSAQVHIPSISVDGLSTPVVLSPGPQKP
# Method in brief: as §1
# [3] = molecular target: T3, GABPA (Homo sapiens, UniProt Q06546 1-454); conditions: protein: recombinant; tags: N-terminal GST; dsDNA, one strand shown
# T3 sequence: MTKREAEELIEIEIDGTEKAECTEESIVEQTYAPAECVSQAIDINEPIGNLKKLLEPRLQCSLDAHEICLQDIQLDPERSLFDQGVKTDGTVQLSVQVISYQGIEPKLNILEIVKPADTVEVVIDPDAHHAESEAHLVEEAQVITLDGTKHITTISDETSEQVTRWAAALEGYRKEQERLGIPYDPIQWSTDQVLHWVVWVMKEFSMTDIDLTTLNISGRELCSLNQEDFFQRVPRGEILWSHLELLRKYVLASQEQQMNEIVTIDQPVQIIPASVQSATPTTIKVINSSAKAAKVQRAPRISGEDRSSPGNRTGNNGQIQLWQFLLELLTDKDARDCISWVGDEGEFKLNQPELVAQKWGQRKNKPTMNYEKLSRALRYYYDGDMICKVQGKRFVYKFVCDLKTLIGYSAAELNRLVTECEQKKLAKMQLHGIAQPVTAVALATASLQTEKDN
# Method in brief: as §1
# [4] = molecular target: T4, ERG (Homo sapiens, UniProt P11308 1-479); conditions: protein: recombinant; tags: N-terminal GST; dsDNA, one strand shown
# T4 sequence: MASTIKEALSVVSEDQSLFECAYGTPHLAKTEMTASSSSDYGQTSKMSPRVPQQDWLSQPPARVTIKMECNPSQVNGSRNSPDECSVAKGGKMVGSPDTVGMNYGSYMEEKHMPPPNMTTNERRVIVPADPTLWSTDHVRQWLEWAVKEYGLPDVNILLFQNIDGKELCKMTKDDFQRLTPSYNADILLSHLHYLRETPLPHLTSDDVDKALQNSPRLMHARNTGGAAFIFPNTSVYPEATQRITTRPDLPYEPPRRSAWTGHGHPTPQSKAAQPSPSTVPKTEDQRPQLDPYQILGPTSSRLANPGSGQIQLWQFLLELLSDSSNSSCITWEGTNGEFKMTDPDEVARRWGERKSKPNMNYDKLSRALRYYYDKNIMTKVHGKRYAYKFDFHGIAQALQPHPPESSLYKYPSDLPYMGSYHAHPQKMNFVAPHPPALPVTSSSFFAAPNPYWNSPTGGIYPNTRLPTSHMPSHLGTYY
# Method in brief: as §1
# [5] = molecular target: ELF1 (Homo sapiens, UniProt P32519 1-619); conditions: protein: recombinant; tags: N-terminal GST; dsDNA, one strand shown
# Method in brief: as §1
# [6] = molecular target: T5, EHF (Homo sapiens, UniProt Q9NZC4 1-300); conditions: protein: recombinant; tags: N-terminal GST; dsDNA, one strand shown
# T5 sequence: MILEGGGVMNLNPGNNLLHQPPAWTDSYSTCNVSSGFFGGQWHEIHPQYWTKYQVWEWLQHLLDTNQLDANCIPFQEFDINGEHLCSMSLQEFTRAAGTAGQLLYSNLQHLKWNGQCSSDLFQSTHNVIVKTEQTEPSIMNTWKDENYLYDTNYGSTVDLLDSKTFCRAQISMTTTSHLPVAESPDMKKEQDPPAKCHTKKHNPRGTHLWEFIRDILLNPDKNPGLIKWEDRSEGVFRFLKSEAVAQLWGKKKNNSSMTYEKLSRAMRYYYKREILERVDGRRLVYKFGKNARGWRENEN
# Method in brief: as §1
# [7] = molecular target: SPI1 (Homo sapiens, UniProt P17947 1-270); conditions: protein: recombinant; tags: N-terminal GST; dsDNA, one strand shown
# Method in brief: as §1
# [8] = molecular target: SPIB (Homo sapiens, UniProt Q01892 1-262); conditions: protein: recombinant; tags: N-terminal GST; dsDNA, one strand shown
# Method in brief: as §1
# [9] = molecular target: T6, ELK3 (Homo sapiens, UniProt P41970 1-407); conditions: protein: recombinant; tags: N-terminal GST; dsDNA, one strand shown
# T6 sequence: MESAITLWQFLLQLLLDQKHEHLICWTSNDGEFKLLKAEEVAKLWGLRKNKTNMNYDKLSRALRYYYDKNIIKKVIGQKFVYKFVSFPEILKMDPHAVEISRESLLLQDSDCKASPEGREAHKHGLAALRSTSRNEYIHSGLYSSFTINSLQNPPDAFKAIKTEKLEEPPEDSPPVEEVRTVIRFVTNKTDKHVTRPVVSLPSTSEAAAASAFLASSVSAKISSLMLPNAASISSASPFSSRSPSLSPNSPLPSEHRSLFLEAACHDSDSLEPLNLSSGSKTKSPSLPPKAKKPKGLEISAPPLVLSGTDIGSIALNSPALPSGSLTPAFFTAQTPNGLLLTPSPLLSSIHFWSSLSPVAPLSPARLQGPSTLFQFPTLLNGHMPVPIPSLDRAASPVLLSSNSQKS
# Method in brief: as §1
# [10] = molecular target: T7, FEV (Homo sapiens, UniProt Q99581 1-238); conditions: protein: recombinant; tags: N-terminal GST; dsDNA, one strand shown
# T7 sequence: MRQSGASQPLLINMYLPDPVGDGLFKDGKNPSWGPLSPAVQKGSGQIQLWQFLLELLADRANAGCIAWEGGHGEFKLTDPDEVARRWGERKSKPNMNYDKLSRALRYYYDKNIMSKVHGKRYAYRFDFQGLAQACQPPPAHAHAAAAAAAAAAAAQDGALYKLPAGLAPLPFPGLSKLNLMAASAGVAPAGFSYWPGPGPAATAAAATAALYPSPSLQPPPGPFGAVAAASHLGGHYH
# Method in brief: as §1
# [11] = molecular target: ETV5 (Homo sapiens, UniProt P41161 1-510); conditions: protein: recombinant; tags: N-terminal GST; dsDNA, one strand shown
# Method in brief: as §1
# [12] = molecular target: HSF1 (Homo sapiens, UniProt Q00613 1-529); conditions: protein: recombinant; tags: N-terminal GST; chain copies: 3; dsDNA, one strand shown
# Method in brief: as §1
# [13] = molecular target: T8, SPIC (Homo sapiens, UniProt Q8N5J4 1-248); conditions: protein: recombinant; tags: N-terminal GST; dsDNA, one strand shown
# T8 sequence: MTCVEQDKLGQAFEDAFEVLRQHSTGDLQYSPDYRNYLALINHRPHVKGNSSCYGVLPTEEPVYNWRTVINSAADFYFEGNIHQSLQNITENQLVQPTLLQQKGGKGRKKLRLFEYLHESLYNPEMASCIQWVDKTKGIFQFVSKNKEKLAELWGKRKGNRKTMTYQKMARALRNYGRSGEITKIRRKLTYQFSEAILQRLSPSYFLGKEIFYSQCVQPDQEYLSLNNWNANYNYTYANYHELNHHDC
# Method in brief: as §1
# [14] = molecular target: ELF4 (Homo sapiens, UniProt Q99607 1-663); conditions: protein: recombinant; tags: N-terminal GST; dsDNA, one strand shown
# Method in brief: as §1
# [15] = molecular target: T9, ELK4 (Homo sapiens, UniProt P28324-2 1-405); conditions: protein: recombinant; tags: N-terminal GST; dsDNA, one strand shown
# T9 sequence: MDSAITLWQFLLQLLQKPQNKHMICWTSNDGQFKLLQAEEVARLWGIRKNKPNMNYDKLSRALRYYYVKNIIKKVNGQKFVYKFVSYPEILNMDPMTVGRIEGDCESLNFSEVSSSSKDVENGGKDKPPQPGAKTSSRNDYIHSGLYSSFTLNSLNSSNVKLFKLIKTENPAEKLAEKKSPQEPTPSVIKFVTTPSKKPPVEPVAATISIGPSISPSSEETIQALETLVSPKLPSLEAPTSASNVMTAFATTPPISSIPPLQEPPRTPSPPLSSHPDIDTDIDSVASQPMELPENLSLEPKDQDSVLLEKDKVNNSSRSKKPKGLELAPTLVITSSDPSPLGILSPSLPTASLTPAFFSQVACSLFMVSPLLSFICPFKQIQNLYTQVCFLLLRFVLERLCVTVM
# Method in brief: as §1
# [16] = molecular target: T10, ETV2 (Homo sapiens, UniProt O00321 1-342); conditions: protein: recombinant; tags: N-terminal GST; dsDNA, one strand shown
# T10 sequence: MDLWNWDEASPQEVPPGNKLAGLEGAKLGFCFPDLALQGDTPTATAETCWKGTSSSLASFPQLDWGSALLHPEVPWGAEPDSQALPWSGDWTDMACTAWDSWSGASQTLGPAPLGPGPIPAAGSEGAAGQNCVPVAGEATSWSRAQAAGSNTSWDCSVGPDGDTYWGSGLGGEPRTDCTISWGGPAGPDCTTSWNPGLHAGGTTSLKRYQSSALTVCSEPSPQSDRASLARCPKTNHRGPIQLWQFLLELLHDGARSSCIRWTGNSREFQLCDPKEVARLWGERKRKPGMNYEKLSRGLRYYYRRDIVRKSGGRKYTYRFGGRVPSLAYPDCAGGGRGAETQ
# Method in brief: as §1
# [17] = molecular target: T11, ELF3 (Homo sapiens, UniProt P78545 1-371); conditions: protein: recombinant; tags: N-terminal GST; dsDNA, one strand shown
# T11 sequence: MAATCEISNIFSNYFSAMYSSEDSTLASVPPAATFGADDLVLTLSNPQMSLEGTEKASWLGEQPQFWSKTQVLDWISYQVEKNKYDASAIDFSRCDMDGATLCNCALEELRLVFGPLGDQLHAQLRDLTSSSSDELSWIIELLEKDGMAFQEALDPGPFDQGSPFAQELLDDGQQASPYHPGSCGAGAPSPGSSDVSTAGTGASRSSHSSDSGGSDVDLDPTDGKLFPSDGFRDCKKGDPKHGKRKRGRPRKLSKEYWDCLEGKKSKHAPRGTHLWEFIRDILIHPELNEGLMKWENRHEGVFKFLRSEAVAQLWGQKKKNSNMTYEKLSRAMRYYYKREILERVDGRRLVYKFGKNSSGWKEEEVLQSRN
# Method in brief: as §1
# [18] = molecular target: CRX (Homo sapiens, UniProt O43186 1-299); conditions: protein: recombinant; tags: N-terminal GST; dsDNA, one strand shown
# Method in brief: as §1
# [19] = molecular target: ETV1 (Homo sapiens, UniProt P50549 1-477); conditions: protein: recombinant; tags: N-terminal GST; dsDNA, one strand shown
# Method in brief: as §1
# Chain of ELF1 (P32519 whole entry): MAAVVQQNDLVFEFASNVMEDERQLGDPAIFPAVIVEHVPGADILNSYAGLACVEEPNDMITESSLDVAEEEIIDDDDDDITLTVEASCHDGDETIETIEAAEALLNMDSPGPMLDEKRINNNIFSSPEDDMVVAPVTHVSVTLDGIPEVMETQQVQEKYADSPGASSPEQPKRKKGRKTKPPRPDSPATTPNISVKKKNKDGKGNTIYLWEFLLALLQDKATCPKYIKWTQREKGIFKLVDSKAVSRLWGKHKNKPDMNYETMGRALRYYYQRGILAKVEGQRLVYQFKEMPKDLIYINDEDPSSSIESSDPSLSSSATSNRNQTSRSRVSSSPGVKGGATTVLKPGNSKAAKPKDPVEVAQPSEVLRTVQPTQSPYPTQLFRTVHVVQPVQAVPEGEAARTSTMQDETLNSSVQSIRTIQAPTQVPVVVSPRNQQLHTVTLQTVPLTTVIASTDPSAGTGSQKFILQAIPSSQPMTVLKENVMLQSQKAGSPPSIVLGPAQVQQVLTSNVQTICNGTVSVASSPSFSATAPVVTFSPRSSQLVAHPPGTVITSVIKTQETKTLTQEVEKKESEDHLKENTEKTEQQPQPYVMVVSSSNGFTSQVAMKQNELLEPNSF
# Chain of ETV5 (P41161 whole entry): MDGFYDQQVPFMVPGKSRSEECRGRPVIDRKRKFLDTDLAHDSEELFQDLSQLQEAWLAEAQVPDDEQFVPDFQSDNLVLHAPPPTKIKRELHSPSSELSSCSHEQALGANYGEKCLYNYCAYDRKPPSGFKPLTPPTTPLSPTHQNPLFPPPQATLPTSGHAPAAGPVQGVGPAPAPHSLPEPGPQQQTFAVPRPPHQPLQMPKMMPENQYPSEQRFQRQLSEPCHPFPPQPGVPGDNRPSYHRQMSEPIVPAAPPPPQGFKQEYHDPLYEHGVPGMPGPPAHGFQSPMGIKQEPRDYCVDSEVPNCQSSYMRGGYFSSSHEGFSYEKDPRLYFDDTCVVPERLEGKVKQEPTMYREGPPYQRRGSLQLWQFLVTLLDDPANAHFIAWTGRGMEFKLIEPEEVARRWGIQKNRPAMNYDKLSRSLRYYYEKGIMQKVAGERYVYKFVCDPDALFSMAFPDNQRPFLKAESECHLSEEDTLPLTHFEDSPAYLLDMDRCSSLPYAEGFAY
# Chain of ETV1 (P50549 whole entry): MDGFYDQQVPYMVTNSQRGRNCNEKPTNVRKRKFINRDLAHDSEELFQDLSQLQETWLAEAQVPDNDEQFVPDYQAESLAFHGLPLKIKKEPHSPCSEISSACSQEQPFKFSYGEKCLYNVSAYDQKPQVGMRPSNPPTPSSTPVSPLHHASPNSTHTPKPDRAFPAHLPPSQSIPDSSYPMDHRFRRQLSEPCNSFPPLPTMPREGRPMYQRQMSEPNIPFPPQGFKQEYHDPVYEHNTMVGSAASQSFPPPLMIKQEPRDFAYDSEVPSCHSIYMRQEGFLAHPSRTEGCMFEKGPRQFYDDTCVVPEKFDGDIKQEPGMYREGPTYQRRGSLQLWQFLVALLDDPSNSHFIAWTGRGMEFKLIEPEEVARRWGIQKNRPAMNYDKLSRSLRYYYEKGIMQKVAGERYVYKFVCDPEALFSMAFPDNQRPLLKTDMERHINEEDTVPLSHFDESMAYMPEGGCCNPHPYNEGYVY
# Chain of SPIB (Q01892 whole entry): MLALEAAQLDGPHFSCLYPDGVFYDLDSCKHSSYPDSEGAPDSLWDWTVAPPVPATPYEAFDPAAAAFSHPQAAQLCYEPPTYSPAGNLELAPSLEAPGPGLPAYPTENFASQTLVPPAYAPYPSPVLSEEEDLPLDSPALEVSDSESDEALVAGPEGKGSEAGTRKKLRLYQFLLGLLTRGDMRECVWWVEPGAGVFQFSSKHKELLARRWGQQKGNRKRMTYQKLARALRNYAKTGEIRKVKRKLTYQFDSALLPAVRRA
# Chain of CRX (O43186 whole entry): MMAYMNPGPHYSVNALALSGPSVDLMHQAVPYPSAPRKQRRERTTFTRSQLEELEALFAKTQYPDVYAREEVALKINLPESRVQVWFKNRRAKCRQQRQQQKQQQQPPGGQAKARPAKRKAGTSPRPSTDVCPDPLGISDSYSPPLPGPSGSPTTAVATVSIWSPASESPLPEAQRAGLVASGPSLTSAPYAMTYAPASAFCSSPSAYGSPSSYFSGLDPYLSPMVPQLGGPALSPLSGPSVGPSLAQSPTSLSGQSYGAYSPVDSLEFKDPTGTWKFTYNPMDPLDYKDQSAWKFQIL
# Chain of HSF1 (Q00613 whole entry): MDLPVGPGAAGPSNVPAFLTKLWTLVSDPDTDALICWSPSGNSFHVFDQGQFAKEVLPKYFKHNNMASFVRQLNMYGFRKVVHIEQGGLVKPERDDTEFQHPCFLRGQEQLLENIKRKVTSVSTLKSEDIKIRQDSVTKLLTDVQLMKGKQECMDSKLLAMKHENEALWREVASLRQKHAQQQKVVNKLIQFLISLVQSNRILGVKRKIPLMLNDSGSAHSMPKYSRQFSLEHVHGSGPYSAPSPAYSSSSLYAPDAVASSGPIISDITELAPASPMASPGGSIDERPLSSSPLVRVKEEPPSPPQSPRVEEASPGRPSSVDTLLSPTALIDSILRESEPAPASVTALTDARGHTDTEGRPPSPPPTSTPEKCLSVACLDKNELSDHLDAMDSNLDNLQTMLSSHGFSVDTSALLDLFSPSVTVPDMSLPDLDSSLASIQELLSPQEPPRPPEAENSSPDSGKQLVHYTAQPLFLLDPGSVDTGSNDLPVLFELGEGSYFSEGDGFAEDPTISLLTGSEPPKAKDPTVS
# Chain of ELF4 (Q99607 whole entry): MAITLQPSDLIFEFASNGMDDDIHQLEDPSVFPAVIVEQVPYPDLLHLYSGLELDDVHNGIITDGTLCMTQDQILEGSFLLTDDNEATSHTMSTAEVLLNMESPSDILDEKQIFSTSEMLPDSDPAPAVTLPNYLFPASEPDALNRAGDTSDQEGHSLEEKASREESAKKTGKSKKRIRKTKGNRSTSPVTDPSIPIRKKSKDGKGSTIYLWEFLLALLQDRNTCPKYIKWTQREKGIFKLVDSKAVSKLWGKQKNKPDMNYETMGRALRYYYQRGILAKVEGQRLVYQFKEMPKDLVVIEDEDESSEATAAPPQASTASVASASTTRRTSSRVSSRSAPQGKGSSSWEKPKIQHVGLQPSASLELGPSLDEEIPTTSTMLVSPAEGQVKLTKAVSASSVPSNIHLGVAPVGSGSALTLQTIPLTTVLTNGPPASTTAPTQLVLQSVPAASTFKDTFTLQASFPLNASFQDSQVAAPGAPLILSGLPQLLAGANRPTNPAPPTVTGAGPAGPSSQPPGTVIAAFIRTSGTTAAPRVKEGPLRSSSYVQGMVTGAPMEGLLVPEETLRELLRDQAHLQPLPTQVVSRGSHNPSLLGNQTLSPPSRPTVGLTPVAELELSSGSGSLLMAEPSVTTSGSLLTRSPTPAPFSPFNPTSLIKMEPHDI
sequence,measurement,setting,value
ACACTT,binding signal,[1],"1.63 fold enrichment (6-mer frequency, TF over GST control)"
same,binding signal,[2],"1.7 fold enrichment (6-mer frequency, TF over GST control)"
same,binding signal,[3],"1.53 fold enrichment (6-mer frequency, TF over GST control)"
same,binding signal,[4],"1.8 fold enrichment (6-mer frequency, TF over GST control)"
same,binding signal,[5],"1.69 fold enrichment (6-mer frequency, TF over GST control)"
same,binding signal,[6],"1.66 fold enrichment (6-mer frequency, TF over GST control)"
same,binding signal,[7],"1.95 fold enrichment (6-mer frequency, TF over GST control)"
same,binding signal,[8],"1.67 fold enrichment (6-mer frequency, TF over GST control)"
same,binding signal,[9],"1.74 fold enrichment (6-mer frequency, TF over GST control)"
same,binding signal,[10],"1.68 fold enrichment (6-mer frequency, TF over GST control)"
same,binding signal,[11],"1.67 fold enrichment (6-mer frequency, TF over GST control)"
same,binding signal,[12],"1.11 fold enrichment (6-mer frequency, TF over GST control)"
same,binding signal,[13],"1.71 fold enrichment (6-mer frequency, TF over GST control)"
same,binding signal,[14],"1.55 fold enrichment (6-mer frequency, TF over GST control)"
same,binding signal,[15],"1.49 fold enrichment (6-mer frequency, TF over GST control)"
same,binding signal,[16],"1.58 fold enrichment (6-mer frequency, TF over GST control)"
same,binding signal,[17],"1.66 fold enrichment (6-mer frequency, TF over GST control)"
same,binding signal,[18],"1.16 fold enrichment (6-mer frequency, TF over GST control)"
same,binding signal,[19],"1.77 fold enrichment (6-mer frequency, TF over GST control)"
